High-throughput results deposited in PubChem BioAssay by National Center for Advancing Translational Sciences (NCATS).
Sampled rows, rich in hits. Any-hit rate of the full collection: about 18%.
TDP1 cell noCPT – qHTS for Inhibitors of human tyrosyl-DNA phosphodiesterase 1 (TDP1): qHTS in cells in absence of CPT. DT40 Tdp1-/- hTDP1 cells, no CPT, ATP luminescence, 48 h. Potency, µM (series often up to 46.2 µM), for inactives: at the highest dose activity change, negative = growth inhibition, actives largely listed as inhibitors. hit rate 15% among 420,000. AID 686978, 2013; further: potency means the concentration at half of the fitted maximal effect; nearly all actives have a fitted effect of over 55% in size
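Stably hTDP1-transfected Tdp1-null chicken DT40 cells were treated with library compounds minus camptothecin and grown for at least 48 hr at 37 °C, after which cellular ATP was quantified by luminescence.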
IL1B secr inh – qHTS for Inhibitors of Inflammasome Signaling: IL-1-beta AlphaLISA Primary Screen; THP-1 LPS/ATP IL-1B secretion, AlphaLISA, 16 h; stronger effect = lower value; activity change, % at 57.5 µM; hit rate 4.7% among 360,000; AID 743279, 2014; in the data active means activity change below about -50%; inconclusive means mostly about -30% to -49%
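THP-1 cells pretreated 1 hr with compounds (up to 57.5 uM final), then stimulated with LPS (250 ng/mL final) plus ATP (1.25 mM final); secreted IL-1B measured by AlphaLISA after 16 hr, decreased signal indicating inhibition.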
TDP1 block – qHTS Assay for Inhibitors of Tyrosyl-DNA Phosphodiesterase (TDP1) | Tyrosyl-DNA phosphodiesterase 1 (Homo sapiens), Q9NUW8 | recombinant TDP1, AlphaScreen DNA substrate cleavage | Potency, µM (series often up to 130 µM), for inactives: top-dose activity change, negative = inhibition, usual class: inhibitors | hit rate 0.28% among 350,000; further: potency means the concentration at half of the fitted maximal effect; nearly all actives have a fitted effect of over 40% in size
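Recombinant E. coli-expressed Tdp1 (1 nM) preincubated with compound 15 min at RT, then 5'-biotin/3'-phosphotyrosine-FITC DNA substrate (15 nM) added for 5 min. AlphaScreen beads (10 ug/ml) added, 10 min RT; tyrosine-FITC cleavage read as signal loss.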
CtBP-E1A inh – qHTS Assay for Inhibitors of the CtBP/E1A Interaction. activity change, % (no concentration beside the values). AlphaScreen GST-E1A/His-CtBP binding, 1536-well; stronger effect = lower value. CtBP / adenovirus E1A interaction (AlphaScreen). hit rate 0.49% among 340,000; in the data active means activity change below about -65%; inconclusive means mostly about -30% to -63%
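Homogeneous bead-based format: GST-tagged E1A captured on glutathione donor beads, His-tagged CtBP on nickel acceptor beads; compounds precede bead addition by 2 h at 37 °C.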
Six1-Eya2 blk – qHTS Assay for Inhibitors of the Six1/Eya2 Interaction; Homeobox protein SIX1 (Homo sapiens) + Protein phosphatase EYA2 (Homo sapiens), …; AlphaScreen GST-Six1/His-Eya2 binding, biochemical; stronger effect = lower value; activity change, % (concentration not given with the values); hit rate 0.56% among 360,000; in the data active means activity change below about -65%; inconclusive means mostly about -30% to -63%
Target sequence (O00167 whole entry, looked up): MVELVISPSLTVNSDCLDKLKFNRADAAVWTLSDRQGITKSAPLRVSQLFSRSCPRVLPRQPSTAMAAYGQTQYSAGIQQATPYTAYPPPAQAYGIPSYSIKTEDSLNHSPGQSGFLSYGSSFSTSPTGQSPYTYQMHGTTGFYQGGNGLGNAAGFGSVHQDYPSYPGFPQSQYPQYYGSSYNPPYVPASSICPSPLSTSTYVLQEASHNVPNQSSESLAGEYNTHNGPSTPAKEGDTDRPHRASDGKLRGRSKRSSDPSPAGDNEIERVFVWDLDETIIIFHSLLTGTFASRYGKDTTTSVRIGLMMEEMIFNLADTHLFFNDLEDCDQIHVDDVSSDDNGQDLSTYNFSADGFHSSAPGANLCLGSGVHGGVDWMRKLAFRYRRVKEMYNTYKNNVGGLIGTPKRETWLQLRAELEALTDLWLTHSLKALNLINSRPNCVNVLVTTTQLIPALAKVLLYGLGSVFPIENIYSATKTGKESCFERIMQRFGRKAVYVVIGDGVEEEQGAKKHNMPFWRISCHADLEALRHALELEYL
Target sequence (Q15475 whole entry, looked up): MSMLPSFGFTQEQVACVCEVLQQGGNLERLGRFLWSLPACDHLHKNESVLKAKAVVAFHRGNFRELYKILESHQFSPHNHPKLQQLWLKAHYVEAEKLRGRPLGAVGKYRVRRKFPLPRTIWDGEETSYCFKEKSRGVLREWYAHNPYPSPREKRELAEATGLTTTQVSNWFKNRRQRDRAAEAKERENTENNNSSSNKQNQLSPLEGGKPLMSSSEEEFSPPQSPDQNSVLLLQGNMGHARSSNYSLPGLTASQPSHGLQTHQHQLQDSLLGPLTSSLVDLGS
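Six1/Eya2 binding was read as AlphaScreen signal after compounds were pinned into GST-Six1 plus His-tagged Eya2 (5X stock 250/500 nM) in pH 8.0 Tris/NaCl/TCEP buffer, beads added, then incubated 1 h, 37 C, dark.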
TDP1 cell CPT – qHTS for Inhibitors of human tyrosyl-DNA phosphodiesterase 1 (TDP1): qHTS in cells in presence of CPT; chicken DT40 Tdp1-/-;hTDP1 cells + 20 nM CPT, ATP luminescence, 48 h; Potency, µM (highest dose often 46.2 µM), for inactives: at the top dose activity change, negative = growth inhibition, hits mostly inhibitors; hit rate 12% among 420,000; further: potency means the concentration at half of the fitted maximal effect; nearly all actives have a fitted effect of over 55% in size
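Chicken DT40 Tdp1-/- cells complemented with human TDP1, 400 cells/well, exposed to compounds plus 20 nM camptothecin for at least 48 h at 37 C; viability read as ATP content by CellTiter-Glo luminescence.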
The depositor's hits bear a star; i = inactive; ? = inconclusive; / = no result given; [ ] = another dose, or the depositor's remark. Unless noted, the call rests on the fitted dose curve; in most records, active means well fitted curve in the direction sought with a large enough effect; inconclusive means small, poorly fitted or top-dose-only effect, or another doubt; inactive means no such curve, though single readings can be large; an effect the other way counts as inactive or inconclusive. On the % scale 0 is the no-effect control and ±100 the full control effect.

SMILES	TDP1 cell noCPT	IL1B secr inh	TDP1 block	CtBP-E1A inh	Six1-Eya2 blk	TDP1 cell CPT
Oc1c(C=NCc2ccc(F)cc2)[nH]c2ccc(Br)c(Cl)c12	/	/	2%	/	/	/
COC(=O)c1ccc(NC(=O)CSc2cn(CC(=O)N3CCCCCC3)c3ccccc23)cc1	18µM*	/	8%	/	/	?
O=C(COC(=O)c1ccccc1SCC(=O)N1CCCC1)Nc1ccccc1	-11%	28	7%	-1	2	?
COc1cc(NC(=O)c2cc(OC)c(OC)c(OC)c2)ccc1NC(=O)c1cccs1	?	i	4%	6	-14	?
Cc1ncc([N+](=O)[O-])n1CC(=O)Nc1ccccc1	-7%	10	3%	/	7	2%
COc1cc(OC)c2c(-c3cccc(-c4ccc(N(C)C)cc4)c3)cc(=O)oc2c1	1.2µM*	65	6%[56.1 µM]	?	?	1.8µM*
O=S(=O)(N[C@H](CO)Cc1ccccc1)c1ccc(Br)cc1F	-24%	5	/	-3	1	3%
Nc1nn(-c2ccccc2)c(N)c1N=Nc1ccccc1F	13µM*	-54*	8%	-4	?	9.2µM*
N#Cc1ccc(S(=O)(=O)N2CCc3[nH]c4ccc(F)cc4c3C2)cc1	?	?	3%	-2	-1	?
Cc1ccc(N(Cc2cc3ccccc3[nH]c2=O)C(=O)c2ccco2)c(C)c1	?	-28	5%	1	-10	?
CC(=O)Nc1ccc(S(=O)(=O)N2CCC(NC(=O)C(Cc3cccc(F)c3)NC(C)=O)CC2)cc1 (stereo not drawn)	8%	-6	/	7	3	-28%
CCN(CC)CCN1C(=O)/C(=C\c2ccc(Cl)c([N+](=O)[O-])c2)SC1=Nc1ccc(OC)cc1	16µM*	-99*	12%	-21	-16	21µM*
NC(=O)c1c(NC(=O)c2ccncc2)sc2c1CCCC2	16µM*	-9	2%	/	-9	?
O=C(CSc1nc(NS(=O)(=O)c2ccccc2)cc(=O)[nH]1)Nc1cccc(C(F)(F)F)c1	-5%	26	1%	-12	?	3%
O=C(c1ccco1)N1CCN(c2ccc(Cl)c(Cl)c2)CC1	15µM*	?	/	2	-6	21µM*
CSc1ccc(CC2C(=O)Nc3ccccc32)cc1 (stereo not drawn)	21µM*	/	8%	/	/	?
O=C(COn1nnc2ccc(S(=O)(=O)N3CCOCC3)cc21)NCc1cccc(Cl)c1	-20%	16	/	0	2	-17%
CC(=O)Nc1cccc(NC(=O)CSc2ncc(C(=O)Nc3ccc(F)cc3)c(=O)n2C)c1	12µM*	-100*	-13%	2	-1	15µM*
COc1ccc(OCCNC2CCCC2)cc1	-23%	-23	-8%	/	1	-16%
Cc1ccc(N2CC(C(=O)N/N=C/c3sccc3C)CC2=O)cc1 (stereo not drawn)	-2%	-1	0%	-1	-20	-15%
COc1ccc(OC)c(C2=NS(=O)(=O)N(C)C(C(=O)Nc3cccc(C(C)=O)c3)=C2)c1	?	-1	4%	-11	-8	21µM*
Cc1cc(C(=O)NNC(=S)Nc2ccccc2)nn1C	-10%	-7	6%	/	-19	-10%
CN1CCN(C(=O)/C(=C/c2cccs2)NC(=O)c2ccco2)CC1	?	-18	2%	5	4	16%
COc1cccc(C(=O)NNC(=O)C(=O)N2CCCCC2)c1	3%	21	3%	0	1	8%
C[C@]1(O)CC(=O)C=C[C@H]1Nc1ccccc1	18µM*	-104*	/	-28	?	?
SMILES	TDP1 cell noCPT	IL1B secr inh	TDP1 block	CtBP-E1A inh	Six1-Eya2 blk	TDP1 cell CPT
CCC[N+]1(CC#CCC(c2ccccc2)c2ccccc2)CCCCC1	1.3µM*	-85*	/	7	-1	1.5µM*
Cc1nn(-c2ccccc2)c2nc(C3CC3)cc(C(=O)NCc3ccccc3Cl)c12	23µM*	/	-5%	/	/	?
CN1C(=O)/C(=C2\SC(N3CCCCCC3)=NC2=O)c2ccccc21	?	-15	13%	-18	-1	?
Cc1cc(C)cc(C(=O)Nc2ccc(NC(=O)c3cccs3)cc2)c1	?	4	1%	6	-2	?
COC(=O)CSc1[nH]c2ccccc2c1[N+](=O)[O-]	-29%	5	1%	/	6	18µM*
CC1CN(C(c2ccco2)c2sc3ncnn3c2O)CC(C)O1 (stereo not drawn)	-2%	24	5%	0	0	12%
Cc1cccn2c(=O)c(C(=O)NC3CCCCC3)c(O)nc12	18µM*	-3	0%	/	5	18µM*
Cc1ccc(S(=O)(=O)C(CNC(=O)c2c(F)cccc2F)c2ccco2)cc1 (stereo not drawn)	23µM*	/	4%	/	/	?
O=C(NC1CCCC1)c1cnn2c(C(F)(F)F)cc(-c3ccc4c(c3)OCO4)nc12	16µM*	15	-2%	-5	2	7.3µM*
COc1cc(OC)cc(C(=O)NNC(=O)c2nn(C)c(=O)c3ccccc23)c1	?	-11	2%	-7	2	?
Cc1cc(F)ccc1NC(=O)CN1C(=O)CCc2cc(S(=O)(=O)N3CCOCC3)ccc21	3%	/	4%	/	/	7%
CON(C)c1nc(OCCNC(=O)COc2ccc(Cl)cc2C)nc(N(C)C)n1	8.2µM*	-2	3%	0	-2	8.2µM*
C=C(C)Cn1c(SCC(=O)Nc2cccc(C)c2)nc2sc3c(c2c1=O)CCCC3	13µM*	/	/	/	/	9.2µM*
CCN1CCN(C(c2ccccc2)c2sc3nc(C)nn3c2O)CC1 (stereo not drawn)	9%	10	/	-2	4	11%
Cc1oc2cc(O)ccc2c(=O)c1-c1cnn(-c2ccccc2)c1	?	13	0%	-11	-11	-25%
CCc1c(C(=O)Nc2ccccc2C(N)=O)csc1C	-11%	4	0%	1	-3	-20%
